Values joined by “and” are separate entries in the source; they are usually repeats but may differ in a detail not shown here. Equal entries are not always repeated. About 83,000 compounds went through this panel and 20% of them were active in at least one assay; those are over-represented in the sample as a whole.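 Treatment: one concentration, 48 hours, 96-well format. Scoring: percent growth, with anything below 10 considered active.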 Active and inactive are the calls of the source.
What was measured:
Assay in all cases: NCI-60 one-dose screen, 48 h (100 = growth as untreated, 0 = no growth, -100 = all killed)
Conditions in all cases: 10 µM unless noted
[1] = system: NCI-H23 lung
[2] = system: NCI-H226 lung
[3] = system: NCI-H322M lung
[4] = system: HOP-62 NSCLC
[5] = system: NCI-H460 lung
[6] = system: HOP-92 NSCLC
[7] = system: NCI-H522 lung
[8] = system: A549/ATCC NSCLC
[9] = system: 786-0 renal
[10] = system: COLO 205 colon

Measured: growth

O=C(O)C(O)c1ccc(Cl)cc1 (stereo not given)
inactive: [1] 99.1% and 107% | [2] 97% and 103% | [3] 101% and 118% | [4] 107% | [5] 106% and 114% | [6] 112% | [7] 100% and 88.1% | [8] 107% and 95.6% | [9] 97.6% and 96.7% | [10] 106% and 116%

CCC1(NC(=O)c2cc(F)c(F)c(F)c2F)C(=O)NC(=O)N(C(C)C)C1=O (stereo not given)
inactive: [1] 47% | [2] 139% | [3] 90.2% | [4] 101% | [5] 99.7% | [6] 79.9% | [8] 75.9% | [9] 101% | [10] 141%
active: [7] -5.62%

O=C1CN2CCC1CC2
inactive: [1] 101% | [2] 96.8% | [3] 99.3% | [4] 93.5% | [5] 115% | [6] 106% | [7] 90.3% | [8] 92.7% | [9] 88.9% | [10] 116%

Cc1ccccc1-n1c(/C=C\c2ccccn2)nc2ccccc2c1=O
inactive: [1] 55.5% | [2] 97.8% | [3] 44.9% | [4] 107% | [5] 68% | [6] 41.2% | [7] 54.8% | [8] 80.4% | [10] 94.2%
active: [9] -1.31%

C[C@]12CCc3nc(-c4ccc(O)c(O)c4)sc3C1=CC[C@@H]1[C@@H]2CC[C@]2(C)C(=O)CC[C@@H]12
active: [7] 8.61%
inactive: [1] 69% | [2] 65% | [3] 80% | [4] 80.8% | [5] 93.8% | [6] 56.3% | [8] 61.2% | [9] 75.3% | [10] 55.4%

C=CC[PH+](c1ccccc1)c1ccccc1.C=CC[PH+](c1ccccc1)c1ccccc1.[Pt+2].[S-]c1ncccn1.[S-]c1ncccn1
active: [2] 3.04% | [6] -7.37% | [7] -46.1% | [10] -11.5%
inactive: [1] 36.6% | [3] 85.1% | [4] 90.3% | [5] 91.6% | [8] 71.4% | [9] 19.6%

CC1=CC(=Nc2ccc(N(CCCl)CCCl)cc2)C=C(C)C1=O
inactive: [1] 23% | [2] 44.5% | [3] 79.2% | [4] 36.5% | [8] 38.4% | [9] 21% | [10] 39.5%
active: [5] 7.26% | [6] -30.7% | [7] -87.2%

CCC(=O)C(CC(C)[N+](C)(C)C)(c1ccccc1)c1ccccc1 (stereo not given)
inactive: [1] 91.7% | [2] 87.8% | [3] 103% | [4] 91.6% | [5] 106% | [6] 103% | [7] 86.1% | [8] 95.8% | [9] 92.9% | [10] 85.8%

CC1=C(C)C(=O)O[C@@H]([C@](C)(O)[C@]2(O)CC[C@@]3(O)[C@@H]4C[C@H]5O[C@]56CC=CC(=O)[C@]6(C)[C@H]4CC[C@]23C)C1
inactive: [6] 15.7%
active: [1] -22% | [2] -45.2% | [3] -15.5% | [4] 2.69% | [5] 5.64% | [7] -59.5% | [8] 7.89% | [9] -30.7% | [10] -83.1%

O=C1NC(=O)C(=Cc2ccccc2)C(=O)N1
inactive: [1] 98.5% and 102% | [2] 96.1% and 101% | [3] 106% and 105% | [4] 94.9% and 92.6% | [5] 127% and 105% | [6] 85.9% and 109% | [7] 96.1% and 94.5% | [8] 101% and 91.4% | [9] 102% and 107% | [10] 135% and 109%

C/C(=C(\c1ccc(OCCN2CCOCC2)cc1)c1ccc(OC(=O)Cc2ccccc2)cc1)c1ccc(Cl)cc1
inactive: [1] 86% | [2] 103% | [3] 90.6% | [4] 98.9% | [5] 97.6% | [6] 70% | [7] 72.9% | [8] 90.4% | [9] 77.7% | [10] 106%

— PubChem BioAssay (NCI)
